Records with an inconclusive call do not appear. Active and inactive are the calls of the source. How the source made its calls: active means hit-call score of the fitted dose curve at least 0.9, where 1 is the maximum; inconclusive means response in the unintended direction; inactive means score below 0.9.

rat CYP2C12, Cyp2c12 (gene 25011), sequence (P11510 whole entry, looked up): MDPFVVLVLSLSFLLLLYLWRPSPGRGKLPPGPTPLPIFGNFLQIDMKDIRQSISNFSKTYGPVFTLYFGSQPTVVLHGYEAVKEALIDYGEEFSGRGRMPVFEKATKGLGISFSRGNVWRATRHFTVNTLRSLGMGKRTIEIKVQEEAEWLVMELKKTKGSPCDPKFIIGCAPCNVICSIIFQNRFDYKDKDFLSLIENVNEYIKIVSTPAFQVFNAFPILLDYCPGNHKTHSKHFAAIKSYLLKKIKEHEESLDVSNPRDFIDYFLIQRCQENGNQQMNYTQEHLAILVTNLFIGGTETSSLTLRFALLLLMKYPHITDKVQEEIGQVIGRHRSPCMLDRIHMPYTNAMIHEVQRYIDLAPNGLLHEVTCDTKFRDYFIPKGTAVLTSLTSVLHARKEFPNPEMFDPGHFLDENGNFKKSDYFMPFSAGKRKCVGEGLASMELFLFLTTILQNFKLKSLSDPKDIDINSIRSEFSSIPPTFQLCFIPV

The assay has as its target rat CYP2C12, Cyp2c12 (gene 25011) (UniProt P11510). Put plainly: NVS_ADME_rCYP2C12: NovaScreen (NVS) CYP450-related Enzyme Activity (ADME) Assay for rat CYP2C12 (AID 2283119). On the procedure: NVS_ADME_rCYP2C12 is a biochemical, single-readout assay that uses extracted gene-proteins in a cell-free assay. Measurements were taken 0.5 hour after chemical dosing in a 96-well plate.NVS_ADME_rCYP2C12 is one of one assay component(s) measured or calculated from the NVS_ADME_rCYP2C12 assay. It is designed to make measurements of enzyme activity, a form of enzyme reporter, as detected with fluorescence intensity signals by Fluorescence technology.Data from the assay component NVS_ADME_rCYP2C12 was analyzed into 1 assay endpoint. This assay endpoint, NVS_ADME_rCYP2C12, was analyzed in the positive analysis fitting direction relative to Acetonitrile as the negative control and baseline of activity. Using a type of enzyme reporter, loss-of-signal activity can be used to understand changes in the enzymatic activity as they relate to the gene Cyp2c12. Furthermore, this assay endpoint can be referred to as a primary readout, because this assay has produced multiple assay endpoints where this one serves a enzymatic activity function. To generalize the intended target to other relatable targets, this assay endpoint is annotated to the cyp intended target family, where the subfamily is xenobiotic metabolism.
Binding assays used specific radioligands (tritiated, iodinated) with non-radioactive competitive displacement ligands in agonist or antagonist protocols (as indicated) and various reference compounds and inhibitors to titrate specific binding to receptors and transporters. Most enzyme assays (CYPs, kinases, phosphatases, proteases, HDACs) used recombinant protein and specific substrates (fluorescence mostly, some colorimetric and radioactive) and inhibitors, followed by a biochemical separation of substrate and product. All assays for the biochemical HTS were initially run in duplicate at a single concentration (10 uM for CYP450 assays and 25 uM for all others). […] Each assay was run with positive and negative controls, and concurrent controls on every plate. The follow-up (secondary) screen tested active chemical-pairs in concentration series, as well as a few additional assays not tested in the primary screen, some selected negative inactives, and several cases re-run in the concentration series for confirmatory purposes.
Consider `CNC(=O)Oc1ccccc1OC(C)C`, for which the result was inactive.

As for `CCCN(CCOc1c(Cl)cc(Cl)cc1Cl)C(=O)n1ccnc1`, the AC50 was 4.58 µM (active).

Consider `O=C(Nc1ccccc1)Nc1cnns1`, for which the result was inactive.

Regarding `COP(=S)(OC)Oc1ccc([N+](=O)[O-])cc1`, the AC50 is 6.47 µM (active).

As for `CC(C)(C)C(O)/C(=C\c1ccc(Cl)cc1Cl)n1cncn1` (stereo not given), the AC50 is 1.25 µM (active).

On to `O=C(NC(=O)c1c(F)cccc1F)Nc1ccc(OC(F)(F)C(F)OC(F)(F)F)c(Cl)c1` (stereo not given), for which the molecule was classed as inactive.

On to `N#Cc1c(Cl)c(Cl)c(Cl)c(C#N)c1Cl`, for which the call was inactive.

With `O=C1c2ccccc2C(=O)N1SC(Cl)(Cl)Cl`, the molecule was called inactive.

Consider `CCOC1Oc2ccc(OS(C)(=O)=O)cc2C1(C)C` (stereo not given), for which the AC50 is 2.33 µM (active).

For the molecule `[2H]C1([2H])[n+]2ccccc2-c2cccc[n+]2C1([2H])[2H]`, the molecule was classed as inactive.

For orientation: AC50 means the concentration at which the activity in the assay is half-maximal.

For the origin of these results see PubChem BioAssay (EPA / NIEHS).
